Only some compounds are listed: those with a hit (about 3% of all), similar ones and a draw of the others.
ATG4B inh – inhibitors of human ATG4B cysteine protease; ATG4B cleavage of LC3-PLA2, NBD-HPC fluorescence, 1 h; inhibition, % at 8.33 µM; actives 0.51% (n = 340,000); in the data active = inhibition above about 40%
DAGLB inhibitor – blocks human DAGLB lipase activity; Q8NCG7; inhibition, % at 5.17 µM; actives 0.059% (n = 340,000); HEK293T DAGLB membrane lysate, EnzChek fluorogenic substrate; AID 504411; in the data active = inhibition above about 34%;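 also: 0% = enzyme with vehicle and 100% = wells lacking enzyme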
Target sequence (Q8NCG7 whole entry, looked up): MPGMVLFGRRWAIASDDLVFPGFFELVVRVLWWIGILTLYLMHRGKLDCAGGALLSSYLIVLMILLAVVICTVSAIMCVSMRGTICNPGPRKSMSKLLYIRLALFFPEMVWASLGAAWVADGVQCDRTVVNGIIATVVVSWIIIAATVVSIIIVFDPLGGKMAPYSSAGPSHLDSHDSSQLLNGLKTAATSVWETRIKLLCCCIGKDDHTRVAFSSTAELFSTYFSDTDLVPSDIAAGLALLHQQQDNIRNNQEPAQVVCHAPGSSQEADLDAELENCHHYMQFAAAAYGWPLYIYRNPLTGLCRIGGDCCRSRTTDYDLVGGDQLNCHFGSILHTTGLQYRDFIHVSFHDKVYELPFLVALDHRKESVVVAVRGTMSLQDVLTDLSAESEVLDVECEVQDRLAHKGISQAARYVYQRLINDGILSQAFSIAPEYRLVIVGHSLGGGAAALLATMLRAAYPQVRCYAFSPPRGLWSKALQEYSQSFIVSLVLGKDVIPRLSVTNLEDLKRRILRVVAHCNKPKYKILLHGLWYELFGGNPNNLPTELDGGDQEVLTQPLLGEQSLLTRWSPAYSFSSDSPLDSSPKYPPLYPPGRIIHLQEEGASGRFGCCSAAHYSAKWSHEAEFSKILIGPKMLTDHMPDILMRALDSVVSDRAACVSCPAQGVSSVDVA
PAFAH1B2 FP inh – blocks human PAF acetylhydrolase 1b catalytic subunit 2; actives 1.2% (n = 340,000); P68402; recombinant PAFAH1B2, FP-rhodamine activity probe, fluorescence polarization; AID 492953; inhibition, % at 3.39 µM;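 active = inhibition above the mean of all tested compounds plus 3 SD, cut at about 24% in these data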;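 also: 0% = enzyme with DMSO and 100% = wells lacking PAFAH1B2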
PAFAH1B3 inh – PAFAH1B3 (human) inhibition; recombinant PAFAH1B3, FP-rhodamine probe, fluorescence polarization; Q15102; inhibition, % at 3.39 µM; actives 0.28% (n = 340,000);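 active = inhibition above the screen-wide average of all tested compounds plus 3 SD, cut at about 25% in these data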;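 also: 0% = enzyme with DMSO only and 100% = wells lacking PAFAH1B3 protein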
pPAFAH inh – pPAFAH (human) enzyme inhibition | recombinant pPAFAH, FP-rhodamine probe fluorescence polarization | inhibition, % at 3.39 µM | Q13093 | actives 1.5% (n = 330,000) | AID 463082;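 active = inhibition above the mean inhibition across the screen plus 3 SD, cut at about 25% in these data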;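 also: inhibitors block binding of the rhodamine activity-based probe so polarization drops; 0% = enzyme with DMSO and 100% = wells lacking pPAFAH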
PAFAH2 inh – inhibitors of human PAFAH2; Q99487; recombinant PAFAH2, FP-rhodamine activity probe, fluorescence polarization; inhibition, % at 3.39 µM; actives 0.99% (n = 340,000);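 active = inhibition above the mean over all tested compounds plus 3 SD, cut at about 30% in these data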;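 also: inhibitors block probe labeling of enzyme so polarization drops; 0% = enzyme with DMSO and 100% = wells lacking PAFAH2 protein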
pPAFAH FP conf – pPAFAH (human) inhibition, confirmed | shares compounds with pPAFAH inh | recombinant pPAFAH, FP-Rh probe fluorescence polarization | inhibition, % at 3.39 µM | actives 72% (n = 2,300);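 active = mean inhibition of the triplicate above the hit cutoff set for the earlier primary screen, cut at about 25% in these data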;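 also: 0% = enzyme with DMSO and 100% = wells lacking pPAFAH enzyme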
Starred values were filed as active, the others as inactive; i = inactive; · = no result given.

SMILES	ATG4B inh	DAGLB inhibitor	PAFAH1B2 FP inh	PAFAH1B3 inh	pPAFAH inh	PAFAH2 inh	pPAFAH FP conf
O=c1ccc2c(-c3ccccc3)c3ccc(O)cc3oc-2c1	i	i	47*	39*	53*	60*	47*
CCOc1ccc(C=NNc2ccc(S(=O)(=O)Nc3ccccc3C(=O)O)cc2[N+](=O)[O-])cc1	10	18	18	25	57*	21	86*
Cc1ccc(Cl)cc1N(CC(=O)NC1CCCC1)C(=O)c1csnn1	3	-3	11	4	4	0	·
O=C(COC(=O)/C=C/c1cccc(F)c1)NNC(=O)c1ccccc1	-5	0	1	-1	10	5	·
O=C(Cc1cccc(NC(=O)C2CCN(S(=O)(=O)c3cccc([N+](=O)[O-])c3)CC2)c1)Nc1cccc(C(=O)N2CCOCC2)c1	-12	0	1	-2	·	2	·
COC(=O)CNC(=O)COC(=O)/C=C/c1ccccc1[N+](=O)[O-]	-1	-1	6	17	5	5	·
CC(=O)N1CCC(=NNC(=O)c2cc3ccccc3cc2O)CC1	1	1	6	14	44*	12	6
COc1ccc(CN(C)C(=O)c2ccc3c(=O)n4c(nc3c2)CCC4)c(OC)c1	-2	1	1	2	4	-5	·
Cc1ccc(-n2nc3c(N4CCC(C(=O)NCCc5cccs5)CC4)nnc(C)c3c2C)cc1	-8	3	3	2	5	6	·
CCCCC(=O)NC(c1cccs1)c1cc(Cl)c2cccnc2c1O (stereo not drawn)	2	-2	6	13	45*	17	32*
COc1ccc(N2c3ccccc3CN(Cc3ccccc3)[C@@H](C)[C@H]2Cc2cccnc2)cc1	·	-5	·	·	·	·	·
CN(C)Cc1nnnn1-c1cccc(-n2nnnc2CN(C)C)c1	-5	3	2	7	6	-4	·
CCCNC(=O)c1ccc(N2CC3CC(C2)c2cccc(=O)n2C3)c(NC(=O)Nc2ccc(CC)cc2)c1 (stereo not drawn)	-3	0	-2	4	88*	19	92*
CC(=O)c1ccc(NC(=O)COC(=O)c2ccccc2Sc2ccccc2C#N)cc1	-18	1	0	8	-1	8	·
CCNc1ccc(C(=O)N/N=C/c2c(C)nn(-c3ccccc3)c2N2CCCC2)cc1[N+](=O)[O-]	-3	2	3	6	3	-2	·
Brc1ccc2c(c1)OCCOCCOc1cc(Br)ccc1OCCOCCOCCO2	-2	-16	6	5	68*	2	60*
CNc1nc(Cl)c(SC)c(NCc2cccc(OC)c2)n1	31	-3	4	-6	13	1	·
CCCCCCCCCCCCCCCC[n+]1cccc2ccccc21	51*	8	-8	-1	57*	-3	33*
N#C/C(=C\c1ccc(Cl)cc1)c1nc2ncccc2[nH]1	2	0	8	4	9	-5	·
O=[N+]([O-])c1cc(-c2csc(NCCc3nc4cc(Cl)c(Cl)cc4n3CCCO)n2)ccc1Cl	8	6	18	16	31*	-3	·
Nc1ccc2c(c1)C/C(=C/c1ccco1)C2=O	-6	0	-8	7	84*	9	6
COc1ccc(OCC(=O)Nc2ccc3c(c2)CCC3)cc1	3	-17	8	3	-3	2	·
COc1cc([N+](=O)[O-])ccc1-c1ccc(/C=N/NC(N)=O)o1	-1	-1	0	8	67*	-1	-5
Cc1cc(O)c(Oc2cc(C)cc(O)c2O)c(O)c1	-12	2	11	10	39*	24	15
COc1cccc(NC(=O)c2ccccc2F)c1	3	1	-6	0	3	0	·
Cc1cccc(NC(=O)CN2CCN(C(=O)CNC(=O)Cc3cccc4ccccc34)CC2)c1C	-15	-1	3	6	48*	3	4

Screening data: PubChem, several laboratories
